# Records with an inconclusive call do not appear. Entries that show only a call come without a potency. Unmarked numbers belong to inactive results. Activity calls are given as the source filed them. Calls come from the whole dose curve; as a rule, active = well fitted curve in the direction sought with a large enough effect; inconclusive = small, poorly fitted or top-dose-only effect, or another doubt; inactive = no such curve, though single readings can be large; an effect the other way counts as inactive or inconclusive.
# What was measured:
# [1] = target: Cellular tumor antigen p53 (Homo sapiens) (UniProt P04637); test: Primary qHTS for small molecule compounds that upregulate eGFP-tagged delta133p53alpha (in N-terminal) cells. (AID 2060322); conditions: NCI-H358 eGFP-delta133p53alpha fluorescence, 24 h; activation: active compounds read high; note: nearly all actives have a fitted effect of over 75% in size; note: potency is the fitted concentration of half-maximal effect;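 for activation: cells pre-induced with doxycycline then dosed without doxycycline; series mostly up to about 56 µM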
# Sequence of Cellular tumor antigen p53 (Homo sapiens) (P04637 whole entry, looked up): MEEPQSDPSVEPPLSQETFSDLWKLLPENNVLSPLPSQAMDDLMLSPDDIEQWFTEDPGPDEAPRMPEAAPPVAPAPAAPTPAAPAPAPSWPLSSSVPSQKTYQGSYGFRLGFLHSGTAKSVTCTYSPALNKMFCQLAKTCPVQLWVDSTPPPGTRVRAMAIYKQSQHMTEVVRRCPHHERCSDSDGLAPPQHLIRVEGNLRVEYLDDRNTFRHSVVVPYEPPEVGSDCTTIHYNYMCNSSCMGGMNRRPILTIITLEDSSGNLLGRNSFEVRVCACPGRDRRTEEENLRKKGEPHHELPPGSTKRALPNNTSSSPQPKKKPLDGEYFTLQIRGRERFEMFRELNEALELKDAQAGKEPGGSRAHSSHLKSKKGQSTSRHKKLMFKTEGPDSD
# Procedure, shortened: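 NCI-H358 cells pre-induced 24 h with 10 ng/ml doxycycline for eGFP-delta133p53alpha, plated dox-free and exposed 24 h at 37C to titrated compounds. Fixed, Hoechst-stained; gated GFP peak intensity by laser scanning cytometry, normalized to DMSO (0%) and 57.5 uM 5-azacytidine (100%).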
# [2] = target: Aldehyde dehydrogenase, mitochondrial (Homo sapiens) (UniProt P05091); test: qHTS for Inhibitors of the Aldehyde Dehydrogenase Family (ALDH2) Primary screen (AID 2061308); note: nearly all actives have a fitted effect of over 55% in size
# [3] = target: Retinaldehyde dehydrogenase 3 (Homo sapiens) (UniProt P47895); test: qHTS for Inhibitors of the Aldehyde Dehydrogenase Family (ALDH1A3) Primary screen (AID 2061315)
SMILES,activation [1],Potency [2],Potency [3],"activity change, negative = inhibition [2]","activity change, negative = inhibition [3]",Potency [1]
CC1(C)CCC[C@]2(C)[C@H]3CC(=O)O[C@]3(C)CC[C@@H]12,20.3%,inactive,inactive,,,
CC1(C)CC[C@]2(C(=O)O)CC[C@]3(C)C(=CCC4[C@@]5(C)CC[C@H](O[C@H]6O[C@H](C(=O)O)[C@@H](O)[C@H](O[C@@H]7O[C@H](CO)[C@H](O)[C@H](O)[C@H]7O)[C@H]6O)C(C)(C)C5CC[C@]43C)[C@@H]2C1 (some centres undefined),-5.36%,inactive,inactive,,,
CC(=O)OC/C(=C/C(=O)O)CC[C@@H]1C(C)=CC(=O)[C@@H]2C(C)(C)CCC[C@@]12C,-23.7%,inactive,inactive,,,
O=C(/C=C/c1ccccc1)OC[C@]12O[C@H]1[C@@H](O)[C@@H]1C=CO[C@@H](O[C@@H]3O[C@H](CO)[C@@H](O)[C@H](O)[C@H]3O)[C@@H]12,7.14%,inactive,inactive,,,
CCNC(=O)NCCCOc1cccc(CN2CCCCC2)c1,15%,inactive,inactive,,,
C[C@H]1CC[C@@]2(OC1)O[C@H]1CC3C4CC[C@H]5C[C@@H](O)CC[C@]5(C)C4CC(=O)[C@]3(C)[C@H]1[C@@H]2C (some centres undefined),25.9%,inactive,inactive,,,
O=C(O[C@H]1[C@@H]2C=CO[C@@H](O[C@@H]3O[C@H](CO)[C@@H](O)[C@H](O)[C@H]3O)[C@@H]2[C@@]2(CO)O[C@@H]12)c1ccccc1,10.7%,inactive,inactive,,,
CCC(CC)Nc1nc(C)c(-c2ccc(OC(F)(F)F)cc2OC)nc1OC,-3.57%,inactive,inactive,,,
CC(C(=O)Nc1cc(C#N)ccc1CCCC(=O)O)c1ccc(F)c2ccccc12 (centres undefined),17.9%,inactive,inactive,,,
CC1OC(OC2C(C)OC(OC3C(OC(=O)/C=C/c4ccc(O)cc4)C(CO)OC(OC4(COC(=O)/C=C/c5ccc(O)cc5)OC(CO)C(O)C4O)C3OC3OCC(O)(CO)C3O)C(O)C2O)C(O)C(O)C1O (centres undefined),14.5%,inactive,inactive,,,
C[C@@H]1O[C@@H](O[C@H]2[C@H](OC(=O)[C@]34CCC(C)(C)C[C@H]3C3=CCC5[C@@]6(C)C[C@H](O)[C@H](O[C@@H]7O[C@H](CO)[C@@H](O[C@H]8OC[C@](O)(CO)[C@H]8O)[C@H](O)[C@H]7O)[C@@](C)(CO)C6[C@H](O)C[C@@]5(C)[C@]3(C)C[C@H]4O)OC[C@H](O)[C@@H]2O)[C@H](O)[C@H](O)[C@H]1O[C@@H]1OC[C@@H](O)[C@H](O[C@@H]2OC[C@](O)(CO)[C@H]2O)[C@H]1O (some centres undefined),-17.6%,,,8.6% [at 11.2 µM],-7.49% [at 11.2 µM],
C=C(C)[C@H]1C[C@@H](O)C(=C)CC[C@@H](O)C(=C)[C@@H](O)C1,-8.04%,inactive,inactive,,,
CCC(CC)C(=O)Nc1sc2c(c1C#N)CCC(C(C)(C)CC)C2 (centres undefined),-3.34%,inactive,inactive,,,
c1nc(NC2CCCCCC2)c2cc(CNC[C@H]3CCCO3)sc2n1,-0.893%,inactive,inactive,,,
C/C1=C/CCC2=CC(OC2=O)C(C)(C)/C=C/C1=O (centres undefined),,inactive,inactive,,,4.26 µM (active)
CC1=C2C=C(CO)C(CO)CCC2(C)CCC1=O (centres undefined),3.82%,inactive,inactive,,,
O=C(c1ccc(Cl)cc1)N1CCN(c2ccnc3cc(Cl)ccc23)CC1,-3%,inactive,inactive,,,
CCC(=O)O[C@]1(C(=O)CCl)[C@@H](C)C[C@H]2[C@@H]3C[C@H](F)C4=CC(=O)C=C[C@]4(C)[C@@]3(F)[C@@H](O)C[C@@]21C,17.9%,inactive,inactive,,,
CC(=O)O[C@H]1C[C@@H]2[C@]3(CC[C@]4(C)[C@@H](C5(C)CCC(C(C)(C)O)O5)[C@@H](O)C[C@@]24C)C[C@@]32CC[C@H](O[C@@H]3OC[C@@H](O)[C@H](O)[C@H]3O)C(C)(C)[C@H]12 (some centres undefined),-4.46%,inactive,inactive,,,
c1cc(-c2cc(C3CCNCC3)[nH]n2)ccn1,1.79%,inactive,inactive,,,
CC(=O)OC1CC2C(C)(C)C(=O)C=CC2(C)C2CC(=O)C3=C(CCC3C3=CC(O)OC3=O)C12C (centres undefined),-12.2%,inactive,inactive,,,
C/C(=C/CO)CCC1C(C)CCC2C(C)(C)CCCC12C (centres undefined),-9.92%,inactive,inactive,,,
CC(C)(C)NCCCNC(=O)c1cccc(Br)c1,-8.59%,inactive,inactive,,,
OCC1=CC[C@@H]2C=CO[C@@H](O[C@@H]3O[C@H](CO)[C@@H](O)[C@H](O)[C@H]3O)[C@H]12,-9.92%,inactive,inactive,,,
CC1CCN(C(=O)CC#N)CC1N(C)c1ncnc2[nH]ccc12 (centres undefined),1.79%,inactive,inactive,,,
CC(=O)NCCCCn1c2c(c3ccccc31)C(=O)NCC2,-13.4%,inactive,inactive,,,
C=C1C(=O)O[C@@H]2[C@H]1CCC(C)=C1CCC(=O)O[C@]12C,,inactive,inactive,,,12 µM (active)

SMILES,activation [1],Potency [2],Potency [3],"activity change, negative = inhibition [2]","activity change, negative = inhibition [3]",Potency [1]
Cc1ccc(-c2ncccn2)c(C(=O)N2C[C@H](COc3ccc(F)cn3)CC[C@H]2C)c1,-14.3%,inactive,inactive,,,
CC(C)(O)c1ccc2c(c1)C(=O)CC1[C@](C)(CO)CCC[C@]21C (some centres undefined),26.8%,inactive,inactive,,,
COC(=O)CCSCc1ccc(-c2onc(C)c2NC(=O)OC(C)c2ccccc2Cl)cc1 (centres undefined),-5.25%,inactive,inactive,,,
CC1CC2(O)OC(=O)C3=C2C(CCC3)[C@@]12C[C@@H](c1ccoc1)OC2=O (some centres undefined),-12.2%,inactive,inactive,,,
CC(=O)O[C@H]1[C@H](OC(=O)C(C)C)[C@]2(C)OC3(CC[C@]2(C)[C@H]2CCC[C@]4(CO4)[C@]12C)COC(=O)C3 (some centres undefined),1.53%,inactive,inactive,,,
COC(=O)C1(C)CCCC2(C)c3ccc(C(C)C)cc3C(O)C(O)C12 (centres undefined),-14.3%,inactive,inactive,,,
C/C=C(\C)C(=O)OC[C@H]1O[C@@H](O[C@H]2[C@@H](O[C@H]3O[C@H](CO)[C@@H](O)[C@H](O)[C@H]3O[C@@H]3O[C@H](CO)[C@@H](O)[C@H](O)[C@H]3O)O[C@H](COC(=O)/C(C)=C/C)[C@@H](O)[C@@H]2O)[C@H](O)[C@@H](O)[C@@H]1O,-8.4%,inactive,inactive,,,
Cc1nnsc1C(=O)Nc1ccc(-n2nc(C(F)(F)F)cc2C(F)(F)F)cc1,1.43%,inactive,inactive,,,
COc1c(N2CC3CCCNC3C2)c(F)cc2c(=O)c(C(=O)O)cn(C3CC3)c12 (centres undefined),3.34%,inactive,inactive,,,
C=CC1(C)CC=C2C(CCC3C(C)(C(=O)O)CCCC23C)C1 (centres undefined),-1.53%,inactive,inactive,,,
CC(C)CCC[C@@H](C)[C@H]1CC[C@H]2[C@@H]3CC(=O)[C@H]4C[C@@H](O)CC[C@]4(C)[C@H]3CC[C@]12C,-7%,inactive,inactive,,,
Cc1occc(=O)c1O[C@@H]1O[C@H](CO)[C@@H](O)[C@H](O)[C@H]1O,11.6%,inactive,inactive,,,
CC(=O)OC1C=C(C(=O)O)C2(CO)CCC(C)C(C)(CCc3ccoc3)C2C1 (centres undefined),-25.2%,inactive,inactive,,,
C=C(C)[C@@H]1CC[C@]2(C(=O)O)CC[C@]3(C(=O)O)[C@H](CCC4[C@@]5(C)CCC(=O)C(C)(C)C5CC[C@]43C)C12 (some centres undefined),33.9%,inactive,inactive,,,
C=C1C(=O)O[C@@H]2[C@H]1[C@H](O)C[C@]1(C)[C@@H](O)CC=C(C)[C@@H]21,,inactive,inactive,,,15.1 µM (active)
CC1(C)CC[C@]2(C(=O)O[C@@H]3O[C@H](CO)[C@@H](O)[C@H](O)[C@H]3O)CC[C@]3(C)C(=CCC4[C@@]5(C)C[C@@H](O)[C@H](O)[C@@](C)(CO)C5[C@H](O)C[C@]43C)C2[C@@H]1O (some centres undefined),-5.34%,inactive,inactive,,,
CN1C(=O)c2ccccc2-n2c(nc3ccccc3c2=O)/C1=C/c1ccccc1,2.29%,inactive,inactive,,,
NC(=O)NCCCC(NC(=O)Cc1ccccc1)C(=O)O (centres undefined),-1.79%,inactive,inactive,,,
NC(=NCCCCCCN=C(N)/N=C(\N)Nc1ccc(Cl)cc1)/N=C(\N)Nc1ccc(Cl)cc1,,inactive,inactive,,,30.1 µM (active)
COC1C=C(C)C(O)(CO)C2(C)CCCC(C)(C)C12 (centres undefined),13%,inactive,inactive,,,
CC(C)(O)C1CCC2(C)C3C(O)C4C(C13)C42CO (centres undefined),3.57%,inactive,inactive,,,
CC(=O)C1(C)CCC2C3C=C(C)C4=CC(=O)CCC4(C)C3CCC21C (centres undefined),-17%,inactive,inactive,,,
CC(C)CCC1(O)C(=O)C(C)(C)C(O[C@@H]2O[C@H](CO)[C@@H](O)[C@H](O)[C@H]2O)C(C)(C)C1O (some centres undefined),12.5%,inactive,inactive,,,
CCC(C)/C=C(C)/C=C/C1=CC2=C(Cl)C(=O)C(C)(OC(C)=O)C(=O)C2=CN1C(CCCN=C(N)N)C(=O)O (centres undefined),16%,inactive,inactive,,,
C=CC(C)(CC/C=C(\C)CC/C=C(\C)CC(O)/C=C(\C)C(=O)O)O[C@@H]1O[C@H](CO)[C@@H](O)[C@H](O)[C@H]1O[C@@H]1O[C@H](CO)[C@@H](O)[C@H](O)[C@H]1O (some centres undefined),-12.2%,inactive,inactive,,,
C=C1C(=O)O[C@@H]2/C=C(\C)C(=O)/C=C/[C@](C)(O)C[C@@H](OC(=O)C(C)C)[C@@H]12,,inactive,inactive,,,2.95 µM (active)

# From PubChem BioAssay (NCATS)
